From PubChem BioAssay AID604 (The Scripps Research Institute Molecular Screening Center, 2007)
The whole screen tested about 60,000 compounds, of which about 210 (0.35%) were called active.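 Rule for the calls: active = inhibition above the screen-wide mean inhibition plus 3 SD (cut at about 18% in these data); inactive = the rest.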 The full list was thinned out, with actives kept by preference.

target: Rho-associated protein kinase 2 (Homo sapiens) (UniProt O75116); experiment: inhibitors of human ROCK2 kinase, primary screen, biochemical, high-throughput, luminescence (AID 604); details: purified ROCK2, Kinase-Glo ATP depletion luminescence; at 6 µM; active compounds read high;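 note: plate controls were DMSO wells for no effect and Y-27632 control wells after no-enzyme background subtraction for full effect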
Sequence (O75116 whole entry, looked up): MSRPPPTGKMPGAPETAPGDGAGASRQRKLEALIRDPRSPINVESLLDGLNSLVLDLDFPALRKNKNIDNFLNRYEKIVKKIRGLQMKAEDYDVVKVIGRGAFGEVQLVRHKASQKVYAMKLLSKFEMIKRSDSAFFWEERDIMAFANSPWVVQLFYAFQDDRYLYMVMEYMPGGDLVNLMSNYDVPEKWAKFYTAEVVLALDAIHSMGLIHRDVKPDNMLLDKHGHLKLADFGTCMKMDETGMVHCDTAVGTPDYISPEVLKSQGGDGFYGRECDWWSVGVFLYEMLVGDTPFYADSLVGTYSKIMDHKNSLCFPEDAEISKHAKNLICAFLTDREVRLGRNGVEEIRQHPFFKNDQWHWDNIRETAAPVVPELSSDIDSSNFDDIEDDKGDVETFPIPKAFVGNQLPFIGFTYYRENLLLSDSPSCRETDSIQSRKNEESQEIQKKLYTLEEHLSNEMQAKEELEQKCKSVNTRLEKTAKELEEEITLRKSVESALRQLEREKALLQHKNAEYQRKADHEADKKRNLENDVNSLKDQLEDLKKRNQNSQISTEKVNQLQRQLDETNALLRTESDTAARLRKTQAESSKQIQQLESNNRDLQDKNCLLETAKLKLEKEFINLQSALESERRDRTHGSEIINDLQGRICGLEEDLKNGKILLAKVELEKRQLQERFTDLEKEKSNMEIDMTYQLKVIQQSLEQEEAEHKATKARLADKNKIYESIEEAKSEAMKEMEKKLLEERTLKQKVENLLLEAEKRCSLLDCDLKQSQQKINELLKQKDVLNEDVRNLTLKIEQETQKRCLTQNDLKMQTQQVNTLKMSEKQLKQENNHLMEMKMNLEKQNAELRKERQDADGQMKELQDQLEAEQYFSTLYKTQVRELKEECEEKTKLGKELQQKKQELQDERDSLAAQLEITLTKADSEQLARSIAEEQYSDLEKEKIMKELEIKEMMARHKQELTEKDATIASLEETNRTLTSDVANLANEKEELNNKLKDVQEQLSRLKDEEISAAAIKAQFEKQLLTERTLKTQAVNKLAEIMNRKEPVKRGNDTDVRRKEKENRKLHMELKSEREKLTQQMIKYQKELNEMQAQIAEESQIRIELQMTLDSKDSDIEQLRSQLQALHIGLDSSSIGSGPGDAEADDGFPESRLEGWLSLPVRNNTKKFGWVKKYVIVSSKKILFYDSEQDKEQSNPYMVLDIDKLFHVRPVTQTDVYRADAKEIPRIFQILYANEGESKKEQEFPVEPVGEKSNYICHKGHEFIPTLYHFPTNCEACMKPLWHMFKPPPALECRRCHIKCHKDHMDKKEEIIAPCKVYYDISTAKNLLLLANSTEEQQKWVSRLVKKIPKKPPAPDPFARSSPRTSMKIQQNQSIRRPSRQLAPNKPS

inhibition, inactive:
CCn1c(SCC(=O)Nc2cc(C)c(Cl)cc2OC)nnc1-c1ccco1 3.2%, CCOC(=O)C1=C(C)NC(C)=C(C(=O)OCC)C1c1ccccn1 -6.7%, COc1cccc(N(CC(=O)Nc2cccc(F)c2)S(C)(=O)=O)c1 -1.3%, CCOC(=O)c1csc(NC(=O)c2ccc(S(=O)(=O)N3CCCC3)cc2)n1 -1.1%, CCOC(=O)CC1=CC(=O)Nc2ccccc2N1 7.2%, COc1ccccc1N(CC(=O)N1CCCCC1)S(=O)(=O)c1ccccc1 5.5%, O=C(CSc1nnc(-c2ccco2)n1Cc1ccccc1)NC(=O)NCc1ccco1 5.5%, Cc1ccc(C2c3c(oc4ccc(C)cc4c3=O)C(=O)N2CCCN2CCOCC2)cc1 (configuration not stated) -2.1%, CCOc1ccccc1NC(=O)CCc1ccc(C)o1 0.9%, CCSc1nc(=S)n(CC)c(C)c1C(C)=O 0.9%, C#CCN1CC(C)/C(=N/O)CC1C (configuration not stated) 3.7%, CSc1ccc(NC(=O)N2CC(C)OC(C)C2)cc1 (configuration not stated) 6.5%, CC(C)=C(NC(=O)c1ccco1)C(=O)NCCc1nc2ccccc2[nH]1 1.2%, Cc1cn(C2C=CC(CO)O2)c(=O)[nH]c1=O (configuration not stated) 6.1%, O=C(CN1CCOCC1)Nc1cc(Cl)ccc1Cl 2.5%, O=C(c1cccs1)N(C(=O)c1cccs1)c1ccccn1 3.6%, CCC(C)(NC(=O)c1ccccn1)C(=O)NC1CCCCC1 (configuration not stated) -0.8%, O=CN1CCN(C2CC(=O)N(c3ccc4c(c3)OCO4)C2=O)CC1 (configuration not stated) 7%, CCn1nc(NC(=O)c2ccco2)c2cc3ccc(C)cc3nc21 -4.9%, Fc1ccc(Cn2nnnc2C(c2cccs2)N2CCCCCC2)cc1 (configuration not stated) 4.1%, CC(=O)Nc1nonc1-c1nc2ccccc2n1Cc1ccccn1 2.3%, Cc1cc(C)nc(SCc2ccccc2C#N)n1 6%, CCOC(=O)N1CCN(Cc2nc3c(c(=O)n(C)c(=O)n3C)n2Cc2ccccc2)CC1 2.4%, CN1C(=O)c2ccc(NC(=O)c3c(F)c(F)c(F)c(F)c3F)cc2C1=O 9.3%, CN(C)/C=C1\C=C(c2ccccc2)OC1=O 0.1%, Cc1ccc(C(=O)NCC2CCCO2)o1 (configuration not stated) 4.3%, CCCCC(=O)Nc1ccc2c(c1)OCCO2 -1.9%, COc1cccc(N(CC(=O)NC2CCCC2)C(=O)Cn2nnc(-c3ccc(C)cc3)n2)c1 -2%, CSc1ccc(S(=O)(=O)NCc2ccc(Cl)cc2)cc1 5.4%, Cc1ccccc1-c1nc(CS(=O)(=O)CC(=O)N2CCc3ccccc3C2)c(C)o1 -0.8%, CC(=C1C(=O)c2ccccc2C1=O)N1CCN(c2ccccn2)CC1 7.8%, CCOc1ncccc1C(=O)OCc1cn2cc(Cl)ccc2n1 12.7%, COc1ccccc1CNC(=O)Cn1cc2c(n1)CCCC2 2.7%, CC(C)C1Cc2c(sc3c2c(=O)n(-c2ccccc2)c2nncn32)CO1 (configuration not stated) 5.5%, Cc1ccc(S(=O)(=O)N2CCCC2C(=O)NCc2ccco2)cc1 (configuration not stated) -1.2%, Nn1c(SCC(=O)NC(=O)NC2CCCC2)nnc1-c1ccccc1F 12.5%, COc1ccccc1NC1=NC2(CCCC2)N=C(N)N1 -2%, Cc1nn(-c2ccccc2)c(C)c1C(=O)OCC(=O)NC(=O)NC1CCCCC1 1.4%, CCCC(=O)Nc1ccc2c(c1)nc1n2CCSC1 -0.6%, O=C(Nc1ccccc1F)c1cc(S(=O)(=O)N2CCCCC2)cs1 9.5%, COc1ccc(OC)c(NC(=O)CN2CCN(C(=O)c3ccco3)CC2)c1 0.1%, COc1cc2c(cc1OC)C(c1ccncc1)CC(=O)N2 (configuration not stated) 9.6%, CCCc1nc(SCC(=O)Nc2ccccc2OC)c2c(=O)n(C)c(=O)n(C)c2n1 1.6%, Cc1cccc(Cn2c(N3CCN(c4ccccc4)CC3)nc3c2c(=O)n(C)c(=O)n3C)c1 5.3%, CCCOC(=O)Cc1c(O)c2ccccc2[nH]c1=O 1.5%, C(=C\c1ccccc1)/CSc1nnc(-c2cccnc2)n1Cc1ccco1 5%, CCCCCCn1c(SCC(=O)c2ccccc2)nc2c1c(=O)[nH]c(=O)n2C 6.3%, Cc1ccc(N2CCN(S(=O)(=O)N(C)C)CC2)cc1Cl 8.1%, COc1ccc(CNC(=O)c2cc3c(=O)n4ccccc4nc3n(CC3CCCO3)c2=N)cc1 (configuration not stated) 5.4%, CC1CCCN(c2ccc(C(=O)NCCc3ccccc3)cn2)C1 (configuration not stated) 7.3%, O=C(NCc1ccco1)c1cnn2c(C(F)(F)F)cc(-c3ccco3)nc12 12.9%, CCC(Sc1nncn1C)C(=O)Nc1nnc(-c2ccc(Cl)cc2)s1 (configuration not stated) 3.6%, Cc1nnc(NC2=NCCCCC2)o1 -0.7%, CC1(C)CC(=O)C=C(NC2CC(C)(C)NC(C)(C)C2)C1 5.7%, COc1ccc(OC)c(N=Cc2c(O)[nH]c3ccccc23)c1 12.3%, O=C(c1cc(-c2ccccc2O)on1)N1CCCC1 -1.5%, O=C(NCc1ccco1)C1CCCN(S(=O)(=O)c2cnc[nH]2)C1 (configuration not stated) 3.2%, CCOC(=O)C1CCN(C(=O)C2CCN(S(=O)(=O)CC)CC2)CC1 -1.2%, Cc1ccc(N(CC(O)CN2CCCC2)S(=O)(=O)c2ccccc2)cc1 (configuration not stated) 1.4%, CCCn1cc(SCC(N)=O)c2ccccc21 4.9%, CCN(CC(=O)NCc1cccs1)c1nnnn1-c1ccccc1 -4.6%, CCc1ccc2oc(-c3ccc(N)cc3)nc2c1 4.1%
